These results are taken from PubChem BioAssay (NCI).

About 83,000 compounds went through this panel and 20% of them were active in at least one assay; those are over-represented in the sample as a whole.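 Single-concentration screen, 48 h exposure, 96-well plates. Endpoint: percent growth. Below 10 = active.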 Calls of active or inactive are those of the source.

In this assay the test system is MDA-MB-231 breast. Put plainly: NCI-60 one-dose screen, 48 h (100 = growth as untreated, 0 = no growth, -100 = all killed). The settings on record: 10 µM.
Regarding `c1ccc(CCCCc2ccc3ccccc3n2)cc1`, the growth is 106% (inactive).
Under `COc1ccc(-c2nn(-c3cccc(Cl)c3)cc2-c2c(C#N)c(=O)n3[nH]c(-c4ccccc4)nc3c2C#N)cc1` stands 87.1% (inactive); under `COc1ccc2c(c1)C(=O)/C(=C/c1cccc(OCC(=O)c3ccc([N+](=O)[O-])cc3)c1)CO2`, 60.9% (inactive); under `NC(N)=N/N=C(\c1ccccc1)C(O)c1ccccc1` (configuration not stated), 100% (inactive).
Under `COc1ccc2c(c1)C(CC(=O)NN)CCC2` (configuration not stated) stands 101% (inactive); under `Cc1cc(=O)n2nnc3cc(C(F)(F)F)ccc3n12`, 108% (inactive).
As to `NS(=O)(=O)c1ccc(N2N=C(c3ccccc3)CCC2=O)cc1`, the growth is 112% (inactive).
Take `COc1ccc(-c2nc(-c3nc4ccc(C)cc4[nH]3)cc3c2[nH]c2ccccc23)cc1`: the growth is 15.8% (inactive).
The result for `COc1cc(C2CC(c3ccccc3)=NN2C(C)=O)cc(OC)c1OC` (configuration not stated) reads 75.3% (inactive); that for `CSc1ccc(-c2cc(-c3ccc(NC(=O)CCCN4CCCC4)cc3)nc(-c3ccc(NC(=O)CCCN4CCCC4)cc3)c2)cc1`, -4.05% (active).
Take `CC(C1=C(CN(C(=O)Cc2cn(-c3ccccc3)nc2-c2ccc(Cl)cc2)C(C)C)Cc2ccccc21)c1ccccn1` (configuration not stated): the growth was 60.2% (inactive).
The result for `O=C1OC(C(Cl)(Cl)Cl)OC1C(Cl)(Cl)Cl` (configuration not stated) reads 103% (inactive).
